Among the data in PubChem BioAssay are growth inhibition, inhibition and outcome values, retold here.

A number with no mark means an inactive call. For some assays here: Measured potencies and affinities stand elsewhere. Activity calls are given as the source filed them. Unless noted, no rule for the calls is given here.

A short description of assay [1]: antimalarial activity against Dd2 strain (AID 2302;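 active = growth inhibition above 50% at the single 2 µM test dose, taken to imply half-maximal potency below 2 µM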;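 also: 0% = DMSO untreated growth and 100% = chloroquine plus artemisinin killed control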). The conditions noted are these: P. falciparum Dd2 in RBCs, LDH growth readout, 72 h; at 2 µM; active compounds read high.
Assay [2] in a line: HepG2 cytotoxicity, primary screen, cytotoxicity control for P. falciparum antimalarial project, cell-based, ATP luminescence (AID 2303;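 active = inhibition above 50%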;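 also: 0% = DMSO wells and 100% = digitonin-killed cells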). Particulars: HepG2 viability, 24-48 h, at 10 µM, active compounds read high.
The target of assay [3] is L-lactate dehydrogenase (Plasmodium falciparum (isolate CDC / Honduras)) (UniProt Q27743). As to the kind of experiment: PfLDH activity inhibition – cell lysate, 3D7 strain, counter-screen for P. falciparum growth inhibition project (AID 2304).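 Also: 0% = vehicle and 100% = reference inhibitor.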 The conditions noted are these: P. falciparum 3D7 crude extract, LDH APAD/NBT absorbance; at 2 µM; active compounds read high.
Assay [4] is described as follows: inhibition of 3D7 malaria parasite growth – strain 3D7 (AID 2306).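 Also: 0% = DMSO wells and 100% = chloroquine plus artemisinin control wells.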 The conditions noted are these: P. falciparum 3D7 erythrocytic growth, LDH absorbance, 72 h; at 2 µM; active compounds read high.
Assay [5] deals with Calcium-dependent protein kinase 1 (Plasmodium falciparum (isolate 3D7)) (UniProt P62344). Nature of the assay: PfCDPK1 kinase inhibitors, biochemical, TCAMS library (AID 1159585; cut-off not given, nearly all actives have IC50 up to about 0.98 µM;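 also: inhibitors leave more ATP so luminescence rises with inhibition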). Particulars: recombinant PfCDPK1, Kinase-Glo ATP depletion luminescence.
The target in assay [6] is Plasmodium falciparum protein kinase 6 (PK6, PF3D7_1337100) (UniProt Q8IDW1). Nature of the assay: PfPK6 kinase inhibitors, biochemical, TCAMS library (AID 1159586). The conditions noted are these: recombinant PfPK6, Kinase-Glo ATP depletion luminescence.
For assay [7], the target named is Protein kinase 7 (PK7), Plasmodium falciparum 3D7 (PF3D7_0213400) (UniProt Q7YTF7). Nature of the assay: inhibition of Plasmodium PK7 catalytic activity – biochemical, TCAMS antimalarial set, Kinase-Glo luminescence (AID 1159587). The conditions noted are these: recombinant PfPK7, Kinase-Glo ATP depletion luminescence.
The target of assay [8] is Calcium-dependent protein kinase 4 (Plasmodium falciparum (isolate 3D7)) (UniProt Q8IBS5). As to the kind of experiment: PfCDPK4 kinase inhibitors, biochemical, TCAMS library (AID 1159588; cut-off not given, nearly all actives have IC50 up to about 0.91 µM). Particulars: recombinant PfCDPK4, Kinase-Glo ATP depletion luminescence.
Sequence of Calcium-dependent protein kinase 4 (Plasmodium falciparum (isolate 3D7)) (Q8IBS5 whole entry, looked up): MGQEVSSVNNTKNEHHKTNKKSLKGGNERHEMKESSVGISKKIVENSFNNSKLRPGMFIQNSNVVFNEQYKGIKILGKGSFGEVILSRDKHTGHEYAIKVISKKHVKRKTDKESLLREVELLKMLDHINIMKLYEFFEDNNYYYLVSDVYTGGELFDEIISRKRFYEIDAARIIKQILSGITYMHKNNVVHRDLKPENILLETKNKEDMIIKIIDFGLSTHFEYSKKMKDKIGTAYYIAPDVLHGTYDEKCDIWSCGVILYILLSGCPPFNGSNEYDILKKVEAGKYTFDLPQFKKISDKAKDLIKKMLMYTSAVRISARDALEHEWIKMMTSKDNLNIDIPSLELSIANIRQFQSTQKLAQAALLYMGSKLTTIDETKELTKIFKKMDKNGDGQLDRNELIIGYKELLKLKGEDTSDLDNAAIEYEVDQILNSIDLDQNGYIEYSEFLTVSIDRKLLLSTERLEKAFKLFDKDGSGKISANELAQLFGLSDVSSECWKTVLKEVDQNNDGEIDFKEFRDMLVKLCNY

Sequence of Plasmodium falciparum protein kinase 6 (PK6, PF3D7_1337100) (Q8IDW1 1-305): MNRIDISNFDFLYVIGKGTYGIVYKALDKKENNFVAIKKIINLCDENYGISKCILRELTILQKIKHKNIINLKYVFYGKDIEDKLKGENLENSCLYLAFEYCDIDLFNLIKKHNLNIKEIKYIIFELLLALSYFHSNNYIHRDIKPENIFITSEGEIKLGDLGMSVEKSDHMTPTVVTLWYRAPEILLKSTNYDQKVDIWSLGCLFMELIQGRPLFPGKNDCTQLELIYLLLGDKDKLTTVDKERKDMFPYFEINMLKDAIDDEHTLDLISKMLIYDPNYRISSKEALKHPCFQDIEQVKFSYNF
Sequence of Protein kinase 7 (PK7), Plasmodium falciparum 3D7 (PF3D7_0213400) (Q7YTF7 1-343): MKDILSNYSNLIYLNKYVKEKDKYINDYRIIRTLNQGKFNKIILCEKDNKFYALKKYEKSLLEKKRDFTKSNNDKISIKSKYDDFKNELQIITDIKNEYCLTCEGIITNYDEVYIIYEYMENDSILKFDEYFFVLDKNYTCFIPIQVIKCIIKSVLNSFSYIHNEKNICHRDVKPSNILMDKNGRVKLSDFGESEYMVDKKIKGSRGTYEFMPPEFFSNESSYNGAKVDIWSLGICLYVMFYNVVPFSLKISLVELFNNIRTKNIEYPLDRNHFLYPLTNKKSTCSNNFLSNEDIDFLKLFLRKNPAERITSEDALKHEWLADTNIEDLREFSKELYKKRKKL
Sequence of L-lactate dehydrogenase (Plasmodium falciparum (isolate CDC / Honduras)) (Q27743 whole entry, looked up): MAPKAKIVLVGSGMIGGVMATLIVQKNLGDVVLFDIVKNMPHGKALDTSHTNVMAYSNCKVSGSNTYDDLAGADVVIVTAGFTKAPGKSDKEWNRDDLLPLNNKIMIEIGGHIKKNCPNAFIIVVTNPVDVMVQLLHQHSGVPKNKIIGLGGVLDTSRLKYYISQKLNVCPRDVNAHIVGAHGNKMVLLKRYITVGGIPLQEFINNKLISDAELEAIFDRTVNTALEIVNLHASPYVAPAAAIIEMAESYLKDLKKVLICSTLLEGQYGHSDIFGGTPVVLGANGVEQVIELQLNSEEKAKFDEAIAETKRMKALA
Sequence of Calcium-dependent protein kinase 1 (Plasmodium falciparum (isolate 3D7)) (P62344 whole entry, looked up): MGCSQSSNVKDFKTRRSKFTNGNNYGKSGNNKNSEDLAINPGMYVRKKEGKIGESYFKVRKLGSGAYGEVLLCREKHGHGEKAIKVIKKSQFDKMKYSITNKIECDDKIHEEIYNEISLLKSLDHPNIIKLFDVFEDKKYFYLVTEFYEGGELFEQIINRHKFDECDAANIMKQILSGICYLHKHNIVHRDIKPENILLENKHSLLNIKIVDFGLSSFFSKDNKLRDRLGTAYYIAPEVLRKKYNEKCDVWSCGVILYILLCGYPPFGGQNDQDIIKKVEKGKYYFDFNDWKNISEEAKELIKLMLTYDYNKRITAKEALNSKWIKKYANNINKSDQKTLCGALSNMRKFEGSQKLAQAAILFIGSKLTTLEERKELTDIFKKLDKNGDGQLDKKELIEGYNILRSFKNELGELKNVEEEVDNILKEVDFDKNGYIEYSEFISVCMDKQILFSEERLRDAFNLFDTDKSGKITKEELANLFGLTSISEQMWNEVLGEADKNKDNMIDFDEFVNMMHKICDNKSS

Take `CN1CCc2cc(CN3C[C@]4(C)C[C@H]3CC(C)(C)C4)c(O)cc2C(c2ccccc2)C1` (some centres not stated): the growth inhibition is 88% (active) in assay [1] and 98% (active) in assay [4]. In addition, the figures for the inhibition in assay [2] and in assay [3] were -4% and -3%, respectively. Further, the outcome in assay [5], in assay [6], in assay [7] and in assay [8] was inactive.

Take `CCNc1cc(C)nc(Nc2ccc(NC(=O)c3c(F)cccc3Cl)cc2)n1`: the growth inhibition in assay [1] was 89% (active); in assay [4], 102% (active). The inhibition in assay [2] was 49%; in assay [3] it was -4%. Also, the outcome in assay [5], in assay [6], in assay [7] and in assay [8] was inactive.

Regarding `COc1ccc(C2CC(=O)C3=C(C2)NC(C)=C(C(=O)OC2CCCC2)C3c2cccc(O)c2)cc1OC` (configuration not stated), the growth inhibition in assay [1] is 98% (active); in assay [4] it was 101% (active). Besides, the figures for the inhibition in assay [2] and in assay [3] were 8% and -1%, respectively. Moreover, the result in assay [5], in assay [6], in assay [7] and in assay [8] was inactive.

For `Cc1ccnc(-n2c(C)cc(C=C3SC(=Nc4ccccc4)N(Cc4ccco4)C3=O)c2C)c1`, the growth inhibition was 98% (active) in assay [1] and 99% (active) in assay [4]. The inhibition in assay [2] was -5%; in assay [3], -1%. The result in assay [5], in assay [6], in assay [7] and in assay [8] was inactive.

With `CS(=O)(=O)c1cccc(-c2cnc3[nH]cc(-c4ccc(C(=O)O)cc4)c3c2)c1`, the growth inhibition in assay [1] is 100% (active); in assay [4] it was 99% (active). Also, the inhibition was 6% in assay [2] and -2% in assay [3]. In addition, the result in assay [5], in assay [6], in assay [7] and in assay [8] was inactive.

Regarding `CC(C)N1CCN(c2ccc(OCCCCN3CCN(c4cccc(Cl)c4Cl)CC3)cc2Cl)CC1`, the growth inhibition was 34% in assay [1] and 89% (active) in assay [4]. Further, the inhibition is 63% (active) in assay [2] and -1% in assay [3]. Further, the result in assay [5], in assay [6], in assay [7] and in assay [8] was inactive.

`CC(=O)Nc1ccc2[nH]cc(C3CCN(CCC4CCN(C(=O)/C=C/c5ccc(Cl)c(Cl)c5)CC4)CC3)c2n1`: the values for the growth inhibition in assay [1] and in assay [4] were 80% (active) and 101% (active), respectively. In addition, the inhibition in assay [2] is 16%; in assay [3] it was 1%. Besides, the result in assay [5], in assay [6], in assay [7] and in assay [8] was inactive.

As to `COc1cccc(NC(=O)Nc2cc(-c3ccc4[nH]ncc4c3)cc3c2CNC3=O)c1`, the values for the growth inhibition in assay [1] and in assay [4] were 100% (active) and 98% (active), respectively. In addition, the inhibition in assay [2] was 3%; in assay [3], 5%. The outcome in assay [5], in assay [6], in assay [7] and in assay [8] was inactive.

As for `Cc1nc2ccc3ccc(CNc4ccc(C(=O)N[C@@H](CCC(=O)O)C(=O)O)cc4)cc3c2c(=O)[nH]1`, the results for the growth inhibition in assay [1] and in assay [4] were 95% (active) and 89% (active), respectively. Further, the inhibition in assay [2] is 32%; in assay [3], 0%. Further, the outcome in assay [5], in assay [6], in assay [7] and in assay [8] was inactive.

In the case of `COc1cc(NC(=O)N2CCOC(CCN3CCC4(CCc5ccccc54)CC3)(c3ccc(Cl)c(Cl)c3)C2)cc(OC)c1` (configuration not stated), the growth inhibition was 50% (active) in assay [1] and 87% (active) in assay [4]. Also, the inhibition in assay [2] was 29%; in assay [3] it was 3%. Also, the result in assay [5], in assay [6], in assay [7] and in assay [8] was inactive.

For `FC(F)(F)c1ccc2nc(-c3ccc(-c4ccc(CN5CCN(c6ccncc6)CC5)cc4)s3)[nH]c2c1`, the results for the growth inhibition in assay [1] and in assay [4] were 50% (active) and 100% (active), respectively. Further, the inhibition was 97% (active) in assay [2] and 2% in assay [3]. In addition, the result in assay [5], in assay [6], in assay [7] and in assay [8] was inactive.

Consider `COc1cc2c(cc1O)[C@@H]1[C@H](O)[C@@H](O)C=C3CCN(C2)[C@H]31`, for which the growth inhibition in assay [1] is 31%; in assay [4] it was 90% (active). For the same molecule, the inhibition in assay [2] is 18%; in assay [3], 3%. Moreover, the outcome in assay [5], in assay [6], in assay [7] and in assay [8] was inactive.

For `Cc1ccc2nc(C)n(C3CCN(C(=O)C4(c5ccccc5)CC4)CC3)c2c1`, the figures for the growth inhibition in assay [1] and in assay [4] were 83% (active) and 100% (active), respectively. Moreover, the inhibition in assay [2] was 8%; in assay [3], 7%. The result in assay [5], in assay [6], in assay [7] and in assay [8] was inactive.

As for `COc1cc(F)c2ncc(F)c(CCN3C[C@H](CNCc4ccc5c(n4)NC(=O)CS5)[C@H](O)C3)c2c1`, the growth inhibition is 47% in assay [1] and 91% (active) in assay [4]. For the same molecule, the figures for the inhibition in assay [2] and in assay [3] were 10% and 2%, respectively. Further, the outcome in assay [5], in assay [6], in assay [7] and in assay [8] was inactive.

Take `COc1ccc(CNC2Cc3ccccc3C2)cc1-c1ccc(S(=O)(=O)NCc2cccnc2)s1`: the figures for the growth inhibition in assay [1] and in assay [4] were 18% and 91% (active), respectively. In addition, the inhibition is 49% in assay [2] and 3% in assay [3]. Also, the outcome in assay [5], in assay [6], in assay [7] and in assay [8] was inactive.

With `O=S(=O)(NCCN1CCCC1)c1ccc(-c2ccccc2CNC2Cc3ccccc3C2)cc1`, the growth inhibition is 67% (active) in assay [1] and 95% (active) in assay [4]. The inhibition in assay [2] is 19%; in assay [3], -9%. Moreover, the outcome in assay [5], in assay [6], in assay [7] and in assay [8] was inactive.

As to `COc1ccc(Nc2nc(C)cc(NCc3ccc(-c4c(C)noc4C)cc3)n2)cc1`, the growth inhibition in assay [1] was 50% (active); in assay [4], 99% (active). The results for the inhibition in assay [2] and in assay [3] were 48% and -5%, respectively. Besides, the result in assay [5], in assay [6], in assay [7] and in assay [8] was inactive.

On to `COc1ccc(CN(C)CCCc2ccc(NC(=O)c3cc4ccccc4[nH]3)cc2)cc1OC`, for which the growth inhibition is 31% in assay [1] and 97% (active) in assay [4]. Besides, the results for the inhibition in assay [2] and in assay [3] were 39% and -5%, respectively. For the same molecule, the outcome in assay [5], in assay [6], in assay [7] and in assay [8] was inactive.

Consider `COc1ccc(CCN2CCC(Nc3nc4ccccc4n3CCc3ccc(OC)cc3)CC2)cc1`, for which the values for the growth inhibition in assay [1] and in assay [4] were 88% (active) and 101% (active), respectively. In addition, the inhibition in assay [2] was 34%; in assay [3] it was -1%. The result in assay [5], in assay [6], in assay [7] and in assay [8] was inactive.
